Our source for the growth values is PubChem BioAssay (NCI).

What all share (test): NCI-60 one-dose screen, 48 h (100 = growth as untreated, 0 = no growth, -100 = all killed)
Holding throughout (details): 10 µM unless noted

In experiment [1] the test system is HCT-15 colon.
In experiment [2] the test system is HT29 colon.
In experiment [3] the test system is SNB-75 CNS.
The subject of experiment [4] is SNB-19 CNS.
In experiment [5] the test system is U251 CNS.
For experiment [6], the system named is PC-3 prostate.
Experiment [7] has as its system SK-MEL-5 melanoma.
Experiment [8] deals with UACC-62 melanoma.
The test system of experiment [9] is LOX IMVI melanoma.
The test system of experiment [10] is SK-MEL-28 melanoma.
In experiment [11] the test system is SK-MEL-2 melanoma.
The subject of experiment [12] is EKVX NSCLC.
The subject of experiment [13] is SN12C renal.
For experiment [14], the system named is UO-31 renal.
Experiment [15] concerns TK-10 renal.
Experiment [16] concerns ACHN renal.
The subject of experiment [17] is A498 renal.
The test system of experiment [18] is CCRF-CEM leukemia.
Experiment [19] deals with MOLT-4 leukemia.
The test system of experiment [20] is SR leukemia.

Each structure is given as a SMILES string. This is part of a sample that, as a whole, favours compounds with a hit. Of some 83,000 tested, about 20% had one in any assay.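 Single-concentration screen, 48 h exposure, 96-well plates. Endpoint: percent growth. Below 10 = active.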 Values without a mark were called inactive. Active and inactive are the calls of the source.

Regarding `Cc1ccc(C2=N[C@H]3CCC[C@@H]3N(c3ccccc3)C(C(Cl)Cl)=N2)cc1`, the growth in experiment [1] is 99%; in [2], 89.7%; in experiment [3], 77%; in [4] it was 113%; in experiment [5] it was 112%; in experiment [6], 101%. Also, the growth in [7] is 104%; in experiment [8], 105%; in [9] it was 87.9%; in experiment [10] it was 101%; in experiment [11], 96.8%; in [12], 98.4%. Besides, the growth was 107% in [13]; 81.9% in [14]; 100% in [15]; 98% in experiment [16]; 112% in [17]; 96.4% in [18]. Further, the growth in experiment [19] is 94.3%; in [20], 95.8%.
As for `COc1cc2c(cc1OC)C(Sc1ccc(Cl)cc1)c1c(nc(N)c(C#N)c1N)O2` (stereo not given), the growth in experiment [1] is -66.2% (active); in experiment [2], -61.9% (active); in [3] it was -17.4% (active); in experiment [4] it was 22.1%; in experiment [5] it was -62.5% (active); in experiment [6] it was 5.11% (active). Also, the growth in experiment [7] was 12.5%; in experiment [8], -23.8% (active); in experiment [9], -88.9% (active); in experiment [10], -3.09% (active); in experiment [11], -21.1% (active); in [12], 1.68% (active). For the same molecule, the growth in experiment [13] is 1.66% (active); in [14], -36.3% (active); in [15], -12.6% (active); in [16], -66.9% (active); in [17], 66.4%; in experiment [18] it was -7.67% (active). In addition, the results for the growth in experiment [19] and in [20] were 0.994% (active) and -13.3% (active), respectively.
Consider `CN(CCC#N)C(=O)Nc1ccccc1`, for which the growth in experiment [1] is 104%; in experiment [2] it was 94.6%; in [3] it was 99.2%; in [4], 109%; in experiment [5] it was 102%; in [6], 99.5%. Moreover, the growth in experiment [7] was 110%; in experiment [8], 101%; in [9] it was 96.2%; in experiment [10], 112%; in experiment [11], 98.7%; in [12], 105%. Further, the growth was 111% in experiment [13]; 87.3% in [14]; 84.1% in experiment [15]; 110% in [16]; 90.4% in experiment [17]; 111% in experiment [18]. In addition, the growth in experiment [19] was 99.7%; in [20], 96.5%.
In the case of `COC1=CC2C=C(C3N(c4ccccc4)NC(=O)[C@@H]4CCCN34)C(=O)NC2C=C1` (stereo not given in full), the growth in experiment [1] is 101%; in experiment [2], 102%; in [3], 85%; in experiment [4], 104%; in [5], 110%; in [6], 102%. The growth in experiment [7] was 102%; in experiment [8] it was 104%; in experiment [9], 92.8%; in [10], 108%; in experiment [11], 97.9%; in experiment [12], 96.7%. Further, the growth is 107% in experiment [13]; 86.9% in experiment [14]; 100% in [15]; 102% in [16]; 95.9% in experiment [17]; 113% in experiment [18]. Moreover, the growth in experiment [19] is 124%; in experiment [20], 105%.
As for `COC(=O)c1ccc(NC(=O)CSc2nc(-c3ccc(F)cc3)nc3ccccc23)cc1`, the growth in experiment [1] is 89.3%; in experiment [2], 91.3%; in experiment [3], 79.4%; in experiment [4] it was 80.2%; in experiment [5], 63.1%; in [6] it was 75.6%. Moreover, the growth in [7] was 74.3%; in [8], 93.4%; in experiment [9], 64.8%; in experiment [10], 94.7%; in experiment [11] it was 99.8%; in experiment [12] it was 91.4%. Further, the growth in experiment [13] is 79.3%; in [14] it was 82.3%; in experiment [15], 113%; in [16], 97.4%; in experiment [17] it was 99.6%; in [18], 85.7%. The growth in [19] was 89%; in experiment [20] it was 78%.
Turning to `COc1ccc2nc(-c3ccc(OC)c(OC)c3)cc(-c3nnc(SCC(=O)Nc4ccc(/C(C)=N\O)cc4)n3-c3ccccc3)c2c1`, the growth in experiment [1] is 76.2%; in experiment [2] it was 89.2%; in experiment [3], 77.3%; in experiment [4] it was 84.3%; in experiment [5], 78.3%; in [6], 60.7%. Also, the growth is 71.7% in experiment [7]; 71.1% in experiment [8]; -28.1% (active) in experiment [9]; 111% in experiment [10]; 80.7% in experiment [11]; 88.8% in experiment [12]. Further, the growth in [13] was 80.7%; in experiment [14], 54.2%; in experiment [15], 65.9%; in experiment [16] it was 75.5%; in experiment [17] it was 77.9%; in [18], 40%. The growth in [19] was 33.8%; in experiment [20], 54.7%.
Turning to `Cc1nccc2c3ccc(OCc4cn(-c5ccc(Cl)cc5)nn4)cc3n(CC(C)C)c12`, the growth is 18.7% in [1]; 1.3% (active) in experiment [2]; 55.8% in experiment [3]; 38.9% in [4]; 26.9% in experiment [5]; 17.4% in [6]. In addition, the growth was -78.3% (active) in [7]; 24.2% in experiment [8]; 3.05% (active) in [9]; 25.2% in experiment [10]; 20.7% in experiment [11]; 40.8% in [12]. Also, the growth in experiment [13] was 37.7%; in experiment [14], 12.4%; in experiment [15], 13.7%; in experiment [16] it was 34.8%; in [17], 22.6%; in experiment [18], 18%. The growth in [19] is -11.1% (active); in [20], -14.8% (active).
On to `COCCOC(=O)COc1ccc(OC)cc1`, for which the growth in [1] was 98.1%; in [2] it was 114%; in experiment [3] it was 91.8%; in experiment [4], 97.4%; in experiment [5], 102%; in experiment [6], 96.8%. The growth is 93.8% in experiment [7]; 96.2% in [8]; 102% in experiment [9]; 109% in [10]; 120% in experiment [11]; 96.6% in experiment [12]. Further, the growth was 99.7% in [13]; 88.9% in experiment [14]; 108% in experiment [15]; 106% in experiment [16]; 88.2% in experiment [17]; 104% in experiment [18]. Further, the values for the growth in experiment [19] and in experiment [20] were 90.7% and 88.2%, respectively.
